# Data reported in PubChem BioAssay.
# Activity calls are given as the source filed them. Rule as the data show it: active = inhibition above about 25%; inactive = the rest.
# Experiment: repression of VP16-driven luciferase reporter – cell-based, luminescence, high throughput, counter-screen for SRC1 inhibitor project (AID 588824)
# Settings: cell-based VP16 transactivation luciferase luminescence; at 3.6 µM; hits give high values
row,Structure (SMILES),inhibition
1,Cc1sc(NC(=O)Cc2ccc3c(c2)OCO3)nc1-c1ccc2c(c1)CCN2C(=O)c1ccc(F)cc1,25.9% (active)
2,COc1ccc(NC(=O)c2cc([N+](=O)[O-])ccc2O)cc1,29.2% (active)
3,Cc1cc(C(=O)NNc2ccc(F)cc2)no1,8.26% (inactive)
4,C(=Cc1cnc2ccccc2n1)c1ccc2c(c1)OCO2,21.3% (inactive)
5,Cc1nc2ccc(NC(=O)c3ccc(Cl)c(S(=O)(=O)N(C)c4ccccc4)c3)cc2s1,33.7% (active)
6,Cn1c(/C=C/c2ccc(Cl)cc2)c([N+](=O)[O-])c(=O)n(C)c1=O,28.6% (active)
7,CCOc1ccc(-n2c(C)c(C(C)=O)c3cc(OC(C)=O)ccc32)cc1,47.6% (active)
8,Cc1ccc(C(=O)NCCn2cc(SCC(=O)Nc3nnc(C)s3)c3ccccc32)cc1,-0.04% (inactive)
9,Nc1nc(=O)n(C2OC(CO)C(O)C2O)cc1F (centres undefined),38.9% (active)
10,Cn1c(Sc2ccc(Cl)cc2)c(C=O)c2ccccc21,37% (active)
11,CC[n+]1ccccc1/C=C/c1ccc(N(C)C)cc1,40.1% (active)
12,CC(=O)N(C(C)=O)c1ncc2c([nH]c3ccccc32)c1C#N,26.8% (active)
13,O=C(NCc1cccs1)c1nc2c(nnn2Cc2ccccc2Cl)c(=O)[nH]1,74.7% (active)
14,c1nc2sc3c(c2c2nnnn12)CCCC3,9.37% (inactive)
15,Cn1c(/C=C/c2ccc(Cl)cc2Cl)c([N+](=O)[O-])c(=O)n(C)c1=O,56.3% (active)
16,CC(=O)c1ccc(Nc2ncnc3ccc(Br)cc23)cc1,37.8% (active)
17,Cn1c(=O)c2c(nc(NCc3ccco3)n2C/C=C/c2ccccc2)n(C)c1=O,39.9% (active)
18,O=C(Nc1nc(-c2ccc(S(=O)(=O)N3CCOCC3)cc2)cs1)c1ccccc1,12.6% (inactive)
19,CC(C)c1ccc(/C=N/Nc2ccc(C(=O)O)cc2)cc1,-51.3% (inactive)
20,O=c1[nH]cc(F)c(=O)[nH]1,22.3% (inactive)

row,Structure (SMILES),inhibition
1,CC(C)n1cc(/C=C/c2cc[n+](C)cc2)c2ccccc21,30.3% (active)
2,CN(C(=O)COC(=O)/C=C/c1cccc([N+](=O)[O-])c1)C1CCS(=O)(=O)C1 (centres undefined),29.5% (active)
3,Cc1cc(=O)[nH]c(Nc2cccc(C(F)(F)F)c2)n1,27% (active)
4,COc1ccc2cc3c(N)nn(C(=O)c4ccc(Cl)c([N+](=O)[O-])c4)c3nc2c1,36.5% (active)
5,CCOC(=O)C(=Cc1ccccc1OC)C(=O)OCC,22.2% (inactive)
6,Cn1c(=O)c2c(nc(Oc3ccc4ccccc4c3)n2C)n(C)c1=O,34.7% (active)
7,O=C(Nc1c2ccccc2nc2ccccc12)C(Cl)(Cl)Cl,8.17% (inactive)
8,CC(=O)Nc1ccc(SCC(=O)c2cc(C)n(-c3ccccc3)c2C)cc1,-6.91% (inactive)
9,COc1ccc(Cc2nnc(SCc3ccc([N+](=O)[O-])cc3)o2)cc1,17.4% (inactive)
10,COC1CC(C)C(OC)c2cc(O)cc(c2O)NC(=O)C(C)=CC=CC(C)C(OC(N)=O)C(C)=CC(C)C1OC (centres undefined),77% (active)
11,CCN1/C(=C/c2ccc3cc(C)cc(C)c3[n+]2CC)Sc2cc(C)ccc21,59.3% (active)
12,CN(C)c1ccc(CNC(=O)CCNS(=O)(=O)c2cc(Br)cnc2N)cc1,20.7% (inactive)
13,CN(Cc1ccccc1)c1ncnc(N)c1[N+](=O)[O-],30% (active)
14,c1ccc(-c2noc(-c3ccc4c(c3)OCO4)n2)nc1,33.7% (active)
15,COc1ccc2cc3c(N)nn(C(=O)c4ccc(F)cc4)c3nc2c1,36.3% (active)
16,O=C(/C=C/c1ccc(OCCCF)cc1)Nc1ccnc(-c2cccnc2)n1,15.8% (inactive)
17,CCCCNc1nc2c(c(=O)n(C)c(=O)n2C)n1Cc1cccc(OC)c1,26.6% (active)
18,CN1CCN(c2ncnc3scc(-c4ccccc4Cl)c23)CC1,44.3% (active)
19,O=C(N/N=C/c1ccccc1O)/C(=C/c1ccccc1)CCO,19.2% (inactive)
